Chronic BCR inh – inhibitors of chronic active B-cell receptor signaling; AID 493014; ABC-DLBCL IkBa-CBG/CBR reporter, luminescence ratio, 4 h; Potency, µM (doses to about 46.1 µM), for the others: top-dose activity change, negative = inhibition, actives largely listed as inhibitors; actives 0.05% (n = 340,000); active = well fitted inhibition curve with a large enough effect in the signal ratio, with a control signal flat, not every such curve was filed as active; inconclusive = small, poorly fitted or top-dose-only effect, or effect the other way, or a change in a side signal; the % refers to the signal ratio;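 also: potency is read from the fitted curve at half-maximal effect; plate controls were basal doxycycline-induced cells for no effect and cells given 10 µM MG132 for full effect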
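Doxycycline induced both beetle luciferases in TMD8 lymphoma cells; IKK-driven degradation limits the IkappaBalpha-fused green signal, while red luminescence normalises for cell number and nonspecific effects. Compounds tested up to 46 uM, 4 hrs.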
LDHA inh – LDHA (human) enzyme inhibition; activity change, % (values are at about 110 or 230 µM); purified LDHA, NADH/diaphorase-resazurin fluorescence; hits give low values; P00338; actives 0.15% (n = 480,000); AID 1347041; in the data active = activity change below about -30%; inconclusive = mostly about -25% to -30%;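 also: plate controls were DMSO wells for no effect and wells without enzyme for full effect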
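LDH5 2 nM; NADH 0.06 mM, pyruvate 0.2 mM; 200 mM Tris pH 7.4, EDTA, Tween-20; 5 min RT. Detection: diaphorase 0.133 mg/mL + resazurin 37 µM, fluorescence ex540/em590 at 0 and 20 min; normalized to enzyme-free and DMSO wells.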
KCNH2 WT inh – blocks the wildtype human KCNH2 potassium channel | U2OS, BacMam KCNH2, thallium flux FluxOr; hits give low values | activity change, % at 1.84 µM | actives 0.37% (n = 340,000) | AID 720551;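 active = maximum activity change below -70%; inconclusive = maximum activity change between -70% and -50%; inactive = maximum activity change above -50%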; also: % is scaled to controls: 0 for no effect and ±100 for the full control effect
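U2OS cells were transduced with wild-type KCNH2 virus (2.03 x 10^8 / mL) for 4 h at room temperature, then cultured overnight at 37 C. Thallium flux was read with FluxOr dye. Rate constants were normalized to DMSO controls.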
KCNH2 3.1 block – blocks the human KCNH2 3.1 channel isoform; U2OS KCNH2 3.1, thallium flux FluxOr; hits give low values; activity change, % (tested at about 1.8 µM); actives 0.95% (n = 340,000); AID 720553;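 active = maximum activity change below -70%; inconclusive = maximum activity change from -70% to -50%; inactive = maximum activity change above -50%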;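 also: thallium influx rate constant from kinetic fluorescence after stimulation buffer; % is scaled to controls: 0 for no effect and ±100 for the full control effect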
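Normalized rate constant (relative to positive and negative DMSO controls) derived from a 2 min kinetic fluorescence read after stimulation; U2OS cells expressing the 3.1 isoform via virus at 1.77 x 10^8 /mL.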
ALOX12 inh – blocks human arachidonate 12S-lipoxygenase | purified 12hLO, xylenol orange hydroperoxide absorbance | Potency, µM (doses to about 108 µM), for the others: at the top dose activity change, negative = inhibition, usual class: inhibitors | actives 1.1% (n = 580,000) | AID 1671190; active = well fitted inhibition curve with a large enough effect; inconclusive = small, poorly fitted or top-dose-only effect, or another doubt; inactive = no such curve, though single readings can be large or run the other way; also: potency is read from the fitted curve at half-maximal effect; % is scaled to controls: 0 for no effect and ±100 for the full control effect
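Purified human 12hLO (150 nM final) in 25 mM Hepes, 0.01% Triton X-100, pH 7.0 was preincubated 15 min at room temperature with compound. Then 40 uM arachidonic acid was added, 30 min. Hydroperoxide was read by Fe-XO absorbance ratio 573/405 nm.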
ClpP mod – qHTS Assay for Activators of ClpP | Potency, µM (top dose mostly 57.5 µM), for the others: at the top dose activity change, negative = active | actives 1.9% (n = 340,000) | ATP-dependent Clp protease proteolytic subunit (Bacillus subtilis (strain 168)), P80244 | purified B. subtilis ClpP, FRET peptide cleavage, 20 min; active = well fitted falling curve with a large enough effect; inconclusive = small, poorly fitted or top-dose-only effect; inactive = no such curve, though single readings can be large or run the other way; also: potency is read from the fitted curve at half-maximal effect; the source files actives as falling curves though it sought activators and does not explain the sign; nearly all actives have a fitted effect of over 65% in size
Target sequence (P80244 whole entry, looked up): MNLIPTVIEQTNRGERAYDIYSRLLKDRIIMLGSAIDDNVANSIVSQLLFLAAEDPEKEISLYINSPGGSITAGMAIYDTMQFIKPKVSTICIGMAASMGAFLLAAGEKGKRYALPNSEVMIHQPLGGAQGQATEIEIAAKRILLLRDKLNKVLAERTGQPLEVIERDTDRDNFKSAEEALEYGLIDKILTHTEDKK
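Buffer: 100 mM Tris/HCl pH8, 100 mM KCl, 0.05% low protease BSA, 2.5% glycerol, 0.01% Tween-20. ClpP 10 microg/mL final; 20 min RT; delta FRET normalized to ADEP and DMSO controls.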
Active calls of the source: *. An excerpt weighted towards active compounds, which were near 3% of everything screened.

Results for O=C(O)c1ccc(COc2cccc(Cl)c2Cl)o1 ?
LDHA inh: -1; ALOX12 inh: inconclusive

Results for CCOC(=O)Nc1ccc(NS(=O)(=O)c2ccccc2Br)cc1 ?
LDHA inh: -17; ALOX12 inh: inconclusive

How did CCC(=O)NC(=S)Nc1ccccc1C(F)(F)F do in these assays?
LDHA inh: -6; KCNH2 WT inh: 0; KCNH2 3.1 block: -10; ALOX12 inh: -9%; ClpP mod: 32µM*

How did Cc1ccc2c(Cl)cc(Cl)c(OCC(=O)NC(=O)NC(C)(C)C)c2n1 do in these assays?
LDHA inh: 3; ALOX12 inh: 4%

Results for CCN=C(N/N=C/c1ccc([N+](=O)[O-])cc1)SC ?
Chronic BCR inh: -8%; LDHA inh: -110*; KCNH2 WT inh: -2; KCNH2 3.1 block: -1; ALOX12 inh: 32µM*; ClpP mod: -5%

How did COCC(=O)N/N=C/c1ccc(Sc2nc3ccccc3s2)o1 do in these assays?
Chronic BCR inh: 0%; LDHA inh: 0; KCNH2 WT inh: 5; KCNH2 3.1 block: 8; ALOX12 inh: 0%; ClpP mod: inconclusive

How did Cc1ccc([N+](=O)[O-])cc1NC1OC(CO)C(O)C1O (stereo not given) do in these assays?
Chronic BCR inh: 6%; LDHA inh: -6; KCNH2 WT inh: -8; KCNH2 3.1 block: -2; ALOX12 inh: -12%; ClpP mod: 0%

What do the screens show for `Cc1noc(C)c1S(=O)(=O)N1CCC2(C1)C(=O)N(C)c1ccccc12` (stereo not given)?
ALOX12 inh: 75%

How did CC1CCN(C(=O)CCCC(=O)N2CCC(C)CC2)CC1 do in these assays?
Chronic BCR inh: inconclusive; LDHA inh: 2; KCNH2 WT inh: -71*; KCNH2 3.1 block: 20; ALOX12 inh: -6%; ClpP mod: 0%

Results for CNC(=O)CCC[C@H]1NC[C@@H]2CC1CN(Cc1ccccc1)C2 ?
ALOX12 inh: 8.9µM*

What do the screens show for `COc1cc(OC)c(C(=O)/C=C/c2ccc(OCc3ccccc3)c(OC)c2)c(OC)c1`?
Chronic BCR inh: inconclusive; LDHA inh: 0; KCNH2 WT inh: 19; KCNH2 3.1 block: -12; ALOX12 inh: 15%; ClpP mod: 1%

How did O=C(CCN1CCCCC1)N1CCc2c([nH]c3ccccc23)C1c1cccnc1 (stereo not given) do in these assays?
LDHA inh: 3; KCNH2 WT inh: inconclusive; KCNH2 3.1 block: -73*; ALOX12 inh: -9%; ClpP mod: 2%

What do the screens show for `COc1ccc(OC)c(C2C=C(C(=O)O)Nc3c(C(=O)Nc4ccccc4OC)cnn32)c1` (stereo not given)?
LDHA inh: -1; ALOX12 inh: 12%

Results for O=C(NC(=S)NCc1ccccc1)C1CCCCC1 ?
Chronic BCR inh: 7%; LDHA inh: -5; KCNH2 WT inh: 9; KCNH2 3.1 block: -5; ALOX12 inh: inconclusive; ClpP mod: 13µM*

How did CN1C[C@@H]2C(c3ccc(C(F)(F)F)cc3)C3(c4ccc(C#N)cc4)CC2(C3)[C@H]1c1ccccc1 (stereo not given in full) do in these assays?
Chronic BCR inh: 8%; LDHA inh: -1; KCNH2 WT inh: -102*; KCNH2 3.1 block: -92*; ALOX12 inh: -10%; ClpP mod: -5%

What do the screens show for `COCCNc1nc(NCC2CCCCC2)c2sc(-c3ccccc3)cc2n1`?
LDHA inh: -9; ALOX12 inh: inconclusive; ClpP mod: 25µM*

How did Cc1ccc(S(=O)(=O)/N=C2/NC(=O)/C(=C/c3ccc(Br)o3)S2)cc1 do in these assays?
Chronic BCR inh: inconclusive; LDHA inh: inconclusive; KCNH2 WT inh: -7; KCNH2 3.1 block: 4; ALOX12 inh: 1µM*; ClpP mod: -8%

Source: PubChem BioAssay (National Center for Advancing Translational Sciences (NCATS))
